# Records with an inconclusive call do not appear. A number with no mark means an inactive call. Activity calls are given as the source filed them. The call rests on the fitted dose curve; in most records, active means well fitted inhibition curve with a large enough effect; inconclusive means small, poorly fitted or top-dose-only effect; inactive means no such curve, though single readings can be large or run the other way.
# Assay: Primary fluorescence-based thiol-reactive (MSTI) qHTS assay for identification of artifact compounds. (AID 1845221); further: nearly all actives have a fitted effect of over 65% in size;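 on activity change, negative = thiol reactive: thiol-reactive compounds lower the probe fluorescence signal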
# Conditions: MSTI thiol-reactivity probe, 1 h; series mostly up to 53.8 µM; activity change, negative = thiol reactive: at the top concentration
# Outline: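 One-hour, room-temperature, dark incubation of compound with 4 uM MSTI in PBS (pH 7.4, 2% DMSO) precedes a fluorescence read at 525 nm excitation, 598 nm emission; Hill-equation fitting yields concentration-response values.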
# Potency means the concentration at half of the fitted maximal effect.
SMILES,"activity change, negative = thiol reactive",Potency
O=S(=O)(NCc1ccccn1)c1ccc(Br)c2ccccc12,128%,
C/C=C(\C)C(=O)O[C@H]1C=C(CO)C(=O)[C@H](OC(C)=O)[C@H]1C(C)C,16.4%,
O=C(NCc1ccccc1)c1ccc2c(=O)n(-c3cccc(C(F)(F)F)c3)c(=S)[nH]c2c1,-13.7%,
C[C@H](Nc1cc2c(-c3ccc4c(c3)OCO4)noc2cn1)c1ccccc1,-20.4%,
CC1=CC2/C=C(\C)CCC3OC(C)(C)OC3CCC(=O)C23C(=O)NC(CC(C)C)C3C1C (centres undefined),-9.2% [at 25.6 µM],
COc1ccc(Sc2ccc(NC(=O)c3ccccc3Cl)cc2C#N)cc1,365%,
COc1ccc([C@H]2OC[C@H]3O[C@@H](O[C@H]4[C@@H]2NC[C@@H]4O)[C@H](O)[C@H]3O)cc1,-0.929%,
CC(=O)O[C@H]1C[C@@](O)(C(C)C)[C@@H]2[C@@H](OC(=O)c3ccc(O)cc3)CC(C)=CC[C@@]12C,64% [at 25.6 µM],
CCCCNc1ncc2c(-c3ccc(S(=O)(=O)N4CCOCC4)cc3)nn(C3CCC(O)CC3)c2n1 (centres undefined),16.8%,
CN1CCN(C(=O)CN[C@@H]2C[C@H]2c2ccc(OCc3ccccc3)cc2)CC1,28.1%,
O=C(N[C@H]1CCC[C@H](CO)C1)C1CCN(c2nc3cc(Cl)c(-c4ccc(Cl)cc4)cc3o2)CC1,71.4%,
Cn1ncc(Cl)c1-c1cc(C(=O)N[C@H](CN)Cc2cccc(F)c2)sc1Cl,256%,
C=C(C)C(=O)O[C@H]1[C@H]2C(=C)C(=O)O[C@@H]2/C=C(\CO)CC/C=C(/C=O)[C@@H]1O,-5.38%,
Cc1noc(C)c1-c1cc(O)cc(C(O)c2ccccc2)c1 (centres undefined),67%,
C=C1C(=O)OC2/C=C(/C)C3=CC(=O)C(C)(CC(OC(=O)/C(C)=C/COC(C)=O)C12)O3 (centres undefined),,4.12 µM (active)
C[C@@H](O[C@H]1OCCN(Cc2nn(P(=O)(O)O)c(=O)[nH]2)[C@H]1c1ccc(F)cc1)c1cc(C(F)(F)F)cc(C(F)(F)F)c1,126% [at 25.6 µM],
Cn1ncc(Cl)c1-c1cc(C(=O)NC(CN)Cc2ccc(F)c(F)c2)oc1Cl (centres undefined),168%,
O=c1[nH]c2cccc(N3CCN(Cc4ccc(-c5ccccc5)cc4)CC3)c2o1,46.4%,
CS(=O)(=O)Nc1ccc2oc3c(OC(F)F)ccc(C(=O)Nc4c(Cl)cncc4Cl)c3c2c1,40.5%,
O=C(NCCCN1CCC2(CC1)OCc1ccccc12)[C@H]1CCCN1Cc1ccccc1,15.8%,

SMILES,"activity change, negative = thiol reactive",Potency
O=C(c1ccc(Cl)cc1)N1CCN(c2ccnc3cc(Cl)ccc23)CC1,59.1%,
COc1cc(O)cc(OC2OC(CO)C(O)C(O)C2O)c1 (centres undefined),,9.47 µM (active)
O=C(NCc1ccc(OC(F)(F)F)cc1)C1c2c(F)cccc2C(=O)N1CCc1ccccn1 (centres undefined),39.2%,
C=CC(=O)N1CC(N2CCN(C(=O)CNc3cc(C4CC4)c(Cl)cc3O)CC2)C1,,2.67 µM (active)
CC(C)CCNC(=O)[C@H](CC(C)C)NC(=O)[C@H]1O[C@@H]1C(=O)O,-0.116%,
CC(C)c1c(O)ccc2c1CC[C@H]1C(C)(C)CCC[C@]21C,7.98%,
CC(=O)O[C@@H]1[C@H](O[C@@H]2O[C@@H](CO)[C@H](O)[C@H]2O)[C@@H](O[C@@H]2O[C@@H](C)[C@H](O[C@@H]3OC[C@@H](O)[C@H](O)[C@H]3O)[C@@H](O)[C@H]2O)[C@H](OC(=O)[C@]23CCC(C)(C)C[C@H]2C2=CCC4[C@@]5(C)CC[C@H](O[C@@H]6O[C@H](C(=O)O)[C@@H](O)[C@H](O)[C@H]6O[C@@H]6O[C@H](CO)[C@H](O)[C@H](O)[C@H]6O)[C@@](C)(C=O)C5CC[C@@]4(C)[C@]2(C)C[C@H]3O)O[C@@H]1C (some centres undefined),435% [at 11.5 µM],
CCN1CCC[C@@H]1CNC(=O)c1ccc2c(c1)NC(=O)c1cccc(C)c1S2,69.8%,
C=CCCN1CCC2(CC1)CN(C(=O)c1c(F)cccc1F)c1ccc(Cl)cc12,86.8%,
O=C(Nc1cnc(Cl)nc1)c1ccc(F)c(F)c1,-2.44%,
COc1cc(NC(=O)c2cccc(-n3cc(NC(=O)Nc4cccc(C)c4)cn3)c2)cc(OC)c1OC,105%,
CC(=O)Nc1cccc(Nc2ncnc(N3CCC(OCc4ccc(OC(F)(F)F)cc4)CC3)n2)c1C,-11.3%,
C=C(C)C(=O)O[C@H]1[C@H]2C(=C)C(=O)O[C@@H]2C[C@@H](C)[C@@H]2O[C@@H]2C(=O)[C@](C)(O)[C@@H]1OC(=O)C(=C)C,17.8% [at 25.6 µM],
CCN1CCN(Cc2ccc(NC(=O)c3ccc(C)c(Oc4ccnc5[nH]ccc45)c3)cc2C(F)(F)F)CC1,7.44%,
CCCn1ncc(CN2CCCC(C(=O)c3cccc(OC(C)C)c3)C2)c1C (centres undefined),62.9%,
COc1ccc(-c2cnc3c(-c4cccc5ncccc45)cnn3c2)cc1,-2.06%,
COC(=O)N1CCC(n2ncc3c(N4CCOCC4)nc(-c4ccc(NC(=O)NC5CC5)cc4)nc32)CC1,90.2%,
COc1ccc(C[C@H]2COC(=O)[C@@H]2Cc2ccc(O[C@@H]3O[C@H](CO)[C@@H](O)[C@H](O)[C@H]3O)c(OC)c2)cc1OC,29.2% [at 25.6 µM],
CC(C)(Cc1ccccc1)NCC(O)c1ccc(O)c(NS(C)(=O)=O)c1 (centres undefined),-3.4%,

# — PubChem BioAssay (NCATS)
